The list is not random: actives were taken first. Their share in the collection is about 3.7%.
TMEM16A inh – TMEM16A chloride channel inhibitors, primary screen, cell-based, HTS; 310,000 tested, 1.2% active; normalized B-score (activity score, 25-100; higher = stronger inhibition) at 10 µM; Anoctamin-1 (Mus musculus), Q8BHY3; AID 588511, 2011; HEK293 TMEM16A/YFP iodide influx fluorescence, ionomycin;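 active = ratio plate-corrected score three or more library SD toward inhibition, starting fluorescence score within five deviations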;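 also: score derived from kinetic fluorescence span divided by baseline fluorescence per well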
CHT PAM – CHT positive allosteric modulators, primary screen, cell-based, membrane potential dye, choline EC20 | High affinity choline transporter 1 (Homo sapiens), Q9GZV3 | CHT-expressing cells; active compounds read high; LV-AA mutant CHT in HEK293 cells | B-score at 10 µM | 310,000 tested, 0.49% active;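 active = initial fluorescence not abnormally high and integrated response B-score, plate-corrected, over 3 SD above library mean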
CHT inh – inhibitors of human choline transporter CHT; AID 488975, 2010; CHT-expressing cells, membrane potential dye, choline response; active compounds read low; B-score at 10 µM; 310,000 tested, 0.86% active;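 active = B-score over 3 SD under the library average, and starting fluorescence ratio not unusually high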;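 also: choline stimulus applied at its EC90 after an EC20 pre-addition; B-score computed on integrated fluorescence ratio after choline addition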
Kir21 block – inhibitors of mouse Kir2.1 inward-rectifier potassium channel | Inward rectifier potassium channel 2 (Mus musculus), P35561 | HEK293-Kir2.1, FluxOR thallium flux fluorescence; active compounds read low | B-score at 10 µM | 310,000 tested, 0.85% active;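 active = fluorescence ratio B-score at or below minus 3 SD of library scores, with starting-brightness B-score within 2 SD, cut at about -4.2 in these data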;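 also: channel flux triggered by added potassium and thallium sulfate stimulus; B-score of peak minus minimum fluorescence over baseline after thallium stimulus; more negative B-score means stronger Kir2.1 block with less thallium influx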
GPR7 antag – GPR7 receptor antagonists, primary screen, cell-based, fluorescence, single concentration | inhibition, % at 4.4 µM | GPR7-expressing cells, fluorescence antagonist assay | 290,000 tested, 1.1% active; in the data active = inhibition above about 16%, passing the limit was not always enough;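 also: cells stimulated with the agonist NPW; 0% = agonist with vehicle and 100% = vehicle without agonist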
TMEM16A act – TMEM16A chloride channel activators or potentiators, primary screen, cell-based, HTS; HEK293 TMEM16A/YFP-H148Q/I152L, iodide quench fluorescence; active compounds read low; AID 623877, 2012; B-score at 10 µM; Anoctamin-1 (Mus musculus), Q8BHY3; 340,000 tested, 0.3% active;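 active = fluorescence-ratio B-score plate-corrected deviation score at least 3 library SD below zero, with starting fluorescence score within 5 deviations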;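 also: channel opened by trigger with iodide after compound preincubation; score built on the fluorescence ratio of max minus min over baseline; more negative score means more quench and so TMEM16A activation or potentiation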
TMEM16A reconf – TMEM16A chloride channel inhibitors, confirmation, cell-based, re-confirmation; shares compounds with TMEM16A inh; HEK293 TMEM16A/YFP-H148Q, iodide quench fluorescence; ionomycin added to raise cell calcium; inhibition, % at 10 µM; 2,300 tested, 39% active; AID 652189, 2013;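 active = mean duplicate percent inhibition, scaled so buffer wells are 0 and the reference blocker 100, over three buffer SD above buffer mean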
HEK293 Ca mobil – calcium mobilization in TMEM16A/YFP HEK293 cells, confirmation, counter-screen for TMEM16A inhibitor project; 2,300 tested, 2% active; calcium response (% of ionomycin), % at 10 µM; shares compounds with TMEM16A inh; Fluo4 calcium mobilization; AID 652231, 2013;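 active = duplicate-averaged calcium signal over 20% of the ionomycin maximum, relative to buffer baseline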;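 also: each well's signal is peak minus trough fluorescence divided by its pre-addition baseline; 0% = buffer wells and 100% = ionomycin wells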
YFP-HEK293 quench – iodide YFP quench changes in parental YFP-HEK293, counter-screen for TMEM16A inhibitor project, cell-based; YFP ratio F(max-min)/F0 at 10 µM; shares compounds with TMEM16A inh; ionomycin; 2,300 tested, under 10 active;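 active = yellow fluorescent protein signal ratio exceeding the buffer control mean by over 5 SD of those controls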;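 also: ratio is mean of duplicate wells from kinetic YFP trace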
ClC-1 inh – ClC-1 chloride channel inhibition, selectivity assay for TMEM16A inhibitor project, cell-based, voltage-dependent ClC-1. CHO ClC-1-YFP, iodide influx fluorescence quench; iodide control reads 0, buffer control 100. ratio percent, % at 10 µM. 2,300 tested, under 10 active. shares compounds with TMEM16A inh;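 active = duplicate-mean ratio percent above the mean of iodide-only control wells, which defines zero, plus 5 of their SD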;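 also: higher percent means stronger block of ClC-1 iodide influx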
Target sequence (P35524 whole entry, looked up): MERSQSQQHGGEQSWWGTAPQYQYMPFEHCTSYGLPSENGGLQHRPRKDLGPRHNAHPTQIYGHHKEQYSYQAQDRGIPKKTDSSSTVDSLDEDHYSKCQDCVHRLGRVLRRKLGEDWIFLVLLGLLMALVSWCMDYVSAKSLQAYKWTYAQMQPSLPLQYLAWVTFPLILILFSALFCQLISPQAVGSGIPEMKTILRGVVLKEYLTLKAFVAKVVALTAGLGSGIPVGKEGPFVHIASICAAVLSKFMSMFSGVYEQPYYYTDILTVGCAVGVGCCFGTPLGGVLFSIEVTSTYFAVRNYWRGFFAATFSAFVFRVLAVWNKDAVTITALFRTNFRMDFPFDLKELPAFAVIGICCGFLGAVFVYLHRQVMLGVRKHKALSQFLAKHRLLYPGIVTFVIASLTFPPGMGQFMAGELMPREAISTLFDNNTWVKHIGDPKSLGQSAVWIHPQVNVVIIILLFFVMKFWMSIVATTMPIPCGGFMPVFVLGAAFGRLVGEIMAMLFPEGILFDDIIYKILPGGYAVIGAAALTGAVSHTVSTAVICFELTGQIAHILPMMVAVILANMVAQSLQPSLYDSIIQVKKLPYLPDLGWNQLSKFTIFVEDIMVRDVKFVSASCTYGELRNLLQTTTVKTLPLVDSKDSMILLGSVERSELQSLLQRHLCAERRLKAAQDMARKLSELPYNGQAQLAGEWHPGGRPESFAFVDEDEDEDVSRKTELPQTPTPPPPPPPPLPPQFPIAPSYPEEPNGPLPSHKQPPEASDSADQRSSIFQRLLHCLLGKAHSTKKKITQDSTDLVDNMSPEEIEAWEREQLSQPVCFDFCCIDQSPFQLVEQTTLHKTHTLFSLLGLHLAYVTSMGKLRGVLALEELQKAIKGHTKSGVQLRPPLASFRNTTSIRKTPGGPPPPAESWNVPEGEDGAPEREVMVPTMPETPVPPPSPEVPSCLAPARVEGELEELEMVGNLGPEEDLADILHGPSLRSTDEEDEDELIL
* = called active by the depositor; i = inactive; x = no result given.

SMILES | TMEM16A inh | CHT PAM | CHT inh | Kir21 block | GPR7 antag | TMEM16A act | TMEM16A reconf | HEK293 Ca mobil | YFP-HEK293 quench | ClC-1 inh
c1ccc(-c2nnc(CN3CCN(c4ccccc4)CC3)o2)cc1 | i | i | i | 0.34 | -9 | i | x | x | x | x
Fc1ccc(NC(=S)NNc2ncc(C(F)(F)F)cc2Cl)c(F)c1 | 25* | i | i | -1.8 | 20 | i | 30%* | i | -1 | -14
Cc1cc(C(=O)CSc2nnc(NCc3ccccc3)s2)c(C)n1C | i | i | i | -1.6 | -3 | i | x | x | x | x
CCOc1ccccc1NC(=O)C(=O)CC(=O)c1ccc(OC)cc1 | i | i | i | 0.01 | 4 | i | x | x | x | x
CCc1cc(=S)n2c([nH]c3ccccc32)c1C#N | 100* | i | i | 0.05 | -8 | i | 26%* | i | -0.88 | -22
O=C(CSCC(=O)N1CCOCC1)Nc1nc(-c2ccccc2)cs1 | i | i | i | -0.13 | -15 | i | x | x | x | x
Cc1ccc(C)n1-n1c(C)nc2sc(-c3ccccc3)cc2c1=O | 100* | i | i | -1.9 | 9 | i | i | i | -0.94 | 2
O=C(CSCc1ccc(Br)cc1)N1CCCC1 | i | i | i | 0.06 | -6 | i | x | x | x | x
COc1ccccc1OCC(=O)NNc1c2ccccc2nc2ccccc12 | 25* | i | i | 0.8 | -16 | i | 17%* | i | -1 | -4
CS(=O)(=O)c1ccc(NC(=O)c2ccc3c(c2)S(=O)(=O)N=C2CCCCCN23)cc1 | i | i | i | -0.35 | x | i | x | x | x | x
Cn1c(=O)c2c(ncn2CC(=O)N/N=C/C=C/c2ccccc2[N+](=O)[O-])n(C)c1=O | i | i | i | -0.59 | 5 | x | x | x | x | x
COc1ccc(NC(=O)Cn2nnc(C(=O)NCCc3ccc(OC)c(OC)c3)c2N)c(OC)c1 | i | i | i | 0.2 | -15 | i | x | x | x | x
COc1ccc2cc3cc(C(=O)Nc4ccc5c(c4)OCO5)oc3nc2c1 | 100* | i | i | -1.6 | 7 | i | i | i | -0.93 | -16
CN(Cc1ccccc1)C(=O)c1oc(=O)c2ccccc2c1-c1ccccc1 | i | i | i | -1 | 16 | i | x | x | x | x
COc1ccccc1C(CC(=O)c1ccccc1)CC(=O)c1ccccc1 | 100* | i | i | 0.18 | 1 | i | i | i | -0.96 | -14
Cc1ccc(Cl)cc1N1CCN(C(=O)COc2ccc(S(=O)(=O)NC(C)C)cc2)CC1 | 25* | i | i | 0.12 | 12 | i | i | i | -0.85 | -13
O=C(Oc1cc(Cl)cc(Cl)c1)c1cnc2n(c1=O)CCS2 | i | i | i | -0.25 | -11 | i | x | x | x | x
CCOc1cc(CNCCO)cc(Br)c1OCc1ccccc1Cl | 25* | i | i | -9* | 10 | i | i | i | -1.2 | -18
O=C(NCCCn1ccnc1)/C(=C/c1ccc(F)cc1)NC(=O)c1ccccc1 | i | i | i | 0 | -18 | i | x | x | x | x
Cc1[nH]n(-c2ccc(Br)cc2)c(=O)c1/C=N/NC(=O)c1ccccc1 | 100* | i | -5.4* | -0.22 | -4 | i | 21%* | i | -0.78 | -18
CCn1c(/C=C/c2ccccc2)nc2ccccc21 | i | i | i | -0.95 | -13 | i | x | x | x | x
NS(=O)(=O)c1ccc(CNC(=O)c2cc(S(=O)(=O)N3CCOCC3)c(Cl)cc2Cl)cc1 | x | x | x | x | x | i | x | x | x | x
COc1ccc(S(=O)(=O)n2cccc2)cc1 | i | i | i | 0.08 | x | i | x | x | x | x
C[C@@H]1C(=O)O[C@H](C)[C@H]1C[C@@H](O)[C@](C)(O)C1CC[C@@]2(O)C3=CC(=O)[C@@H]4C[C@@H](O)[C@@H](O)C[C@]4(C)C3CC[C@]12C (stereo partly specified) | x | x | x | x | x | i | x | x | x | x
CN(C)S(=O)(=O)c1ccc(Cl)c(C(=O)OCC(=O)c2ccco2)c1 | x | x | x | x | x | i | x | x | x | x
SMILES | TMEM16A inh | CHT PAM | CHT inh | Kir21 block | GPR7 antag | TMEM16A act | TMEM16A reconf | HEK293 Ca mobil | YFP-HEK293 quench | ClC-1 inh
CC(C(=O)N1CCN(c2ccccc2)CC1)N1C(=O)C2CC=CCC2C1=O (stereo unspecified) | 25* | i | i | 0.13 | -7 | i | i | i | -1 | -15
CC1CCN(C(=O)c2[nH]cnc2C(=O)Nc2ccon2)CC1 | x | x | x | x | x | i | x | x | x | x
O=C(O)[C@H](Cc1ccccc1)N1C(=O)c2ccncc2C1=O | 100* | i | i | -0.23 | 7 | i | i | i | -0.94 | -16
O=C(COC(=O)C12CC3CC(CC(O)(C3)C1)C2)Nc1ccc(Cl)c(S(=O)(=O)N2CCOCC2)c1 | x | x | x | x | x | i | x | x | x | x
Cc1ccnn1-c1ccc(C(=O)N2CCCN(S(=O)(=O)c3ccc(F)cc3)CC2)cc1 | x | x | x | x | x | i | x | x | x | x
O=C(c1ccc2oc(CCc3ccccc3)nc2c1)N1CC[C@H](O)C1 | i | i | i | -0.67 | 3 | i | x | x | x | x
COc1cc2c(C(=O)N3CCN(c4ccccc4)CC3)c(C)oc2cc1Br | i | i | i | -0.04 | 9 | i | i | i | -1.2 | -4
O=C(Nc1cccc(Br)c1)c1cc2ccccc2o1 | 25* | i | i | 1.4 | -12 | i | i | i | -0.9 | -9
COc1ccccc1OCC(=O)NCC1CCCCC1 | 100* | i | i | 1.4 | -1 | i | i | i | -1.1 | -19
Cc1ccc(-c2nc(CS(=O)(=O)CC(=O)N3CCc4ccccc4C3)c(C)o2)cc1 | 25* | i | i | 0 | -10 | i | 26%* | i | -0.9 | -10
